According to PubChem BioAssay (NCATS):
Results filed as inconclusive are left out. Entries that show only a call come without a potency. Calls of active or inactive are those of the source. Calls come from the whole dose curve; as a rule, active = well fitted inhibition curve with a large enough effect; inconclusive = small, poorly fitted or top-dose-only effect; inactive = flat fitted curve, though single readings scatter.

Assays:
Assay in all cases: qHTS profiling for inhibitors of Plasmodium falciparum proliferation (AID 504749); note: nearly all actives have a fitted effect of over 60% in size
Details in all cases: P. falciparum in erythrocytes, SYBR Green DNA, 72 h; series mostly up to 28.7 µM
CP215 = system: CP215
Summary of the method: (§1)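 Infected RBCs, 0.3% parasitemia/2.5% Hct final; cpd 72 h, 37 C, 5% CO2; lysis buffer with saponin/triton/SYBR Green I, o/n RT dark; FI 485/535; norm. to artemisinin (0.29 uM) and DMSO.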

CP217 = system: CP217
Summary of the method: as §1

CP237 = system: CP237
Summary of the method: as §1

CP238 = system: CP238
Summary of the method: as §1

CP247 = system: CP247
Summary of the method: as §1

CP250 = system: CP250
Summary of the method: as §1

CP252 = system: CP252
Summary of the method: as §1

CP256 = system: CP256
Summary of the method: as §1

CP260 = system: CP260
Summary of the method: as §1

CP262 = system: CP262
Summary of the method: as §1

CP265 = system: CP265
Summary of the method: as §1

CP266 = system: CP266
Summary of the method: as §1

CP268 = system: CP268
Summary of the method: as §1

CP269 = system: CP269
Summary of the method: as §1

CP286 = system: CP286
Summary of the method: as §1

CP291 = system: CP291
Summary of the method: as §1

CP297 = system: CP297
Summary of the method: as §1

CP305 = system: CP305
Summary of the method: as §1

CP315 = system: CP315
Summary of the method: as §1

CP325 = system: CP325
Summary of the method: as §1
Potency is the fitted concentration of half-maximal effect.

Structure (SMILES)	Potency (CP215)	Potency (CP217)	Potency (CP237)	Potency (CP238)	Potency (CP247)	Potency (CP250)	Potency (CP252)	Potency (CP256)	Potency (CP260)	Potency (CP262)	Potency (CP265)	Potency (CP266)	Potency (CP268)	Potency (CP269)	Potency (CP286)	Potency (CP291)	Potency (CP297)	Potency (CP305)	Potency (CP315)	Potency (CP325)
Cc1ccccc1CNc1ncnc2c1ncn2C1OC(CO)C(O)C1O (stereo not given)	inactive	inactive	inactive	inactive	inactive	inactive	inactive	inactive	inactive	inactive	inactive	inactive	inactive	inactive	inactive	inactive	inactive	inactive	inactive	inactive
O=C(O)[C@H](CC(=O)N1C[C@H]2CCCC[C@H]2C1)Cc1ccccc1	inactive	inactive	inactive	inactive	inactive	inactive	inactive	inactive	inactive	inactive	inactive	inactive	inactive	inactive	inactive	inactive	inactive	inactive	inactive	inactive
O=C(O)/C=C/C(O)c1ccc(Cl)cc1 (stereo not given)	inactive	inactive	inactive	inactive	inactive	inactive	inactive	inactive	inactive	inactive	inactive	inactive	inactive	inactive	inactive	inactive	inactive	inactive	inactive	inactive
COc1ccc(/C=C/C(=O)Nc2ccccc2C(=O)O)cc1OC	inactive	inactive	inactive	inactive	inactive	inactive	inactive	inactive	inactive	inactive	inactive	inactive	inactive	inactive	inactive	inactive	inactive	inactive	inactive	inactive
O=C(Nc1ccc(C(=O)O)c(O)c1)c1ccccc1	inactive	inactive	inactive	inactive	inactive	inactive	inactive	inactive	inactive	inactive	inactive	inactive	inactive	inactive	inactive	inactive	inactive	inactive	inactive	inactive
Cc1ccc(O)c(-n2nc3ccccc3n2)c1	inactive	inactive	inactive	inactive	inactive	inactive	inactive	inactive	inactive	inactive	inactive	inactive	inactive	inactive	inactive	inactive	inactive	inactive	inactive	inactive
Clc1ccccc1-c1nc(-c2ccncc2)no1	inactive	inactive	inactive	inactive	inactive	inactive	inactive	inactive	inactive	inactive	inactive	inactive	inactive	inactive	inactive	inactive	inactive	inactive	inactive	inactive
Cc1c(Nc2ncccc2C(=O)O)cccc1C(F)(F)F	inactive	inactive	inactive	inactive	inactive	inactive	inactive	inactive	inactive	inactive	inactive	inactive	inactive	inactive	inactive	inactive	inactive	inactive	inactive	inactive
Nc1c(CC(=O)O)cccc1C(=O)c1ccc(Br)cc1	inactive	inactive	inactive	inactive	inactive	inactive	inactive	inactive	inactive	inactive	inactive	inactive	inactive	inactive	inactive	inactive		inactive	inactive	inactive
CN1CCN(c2cc3c(nn2)Oc2ccccc2N3C)CC1	inactive	inactive	inactive	inactive	inactive	inactive	inactive	inactive	inactive	inactive	inactive		inactive	inactive	inactive	inactive	inactive	inactive	inactive	inactive
CC1(C)[C@@H](O)CC[C@]2(C)[C@H]3C(=O)C=C4[C@@H]5C[C@@](C)(C(=O)O)CC[C@]5(C)CC[C@@]4(C)[C@]3(C)CC[C@@H]12	inactive	inactive	inactive	inactive	inactive	inactive	inactive	inactive	inactive	inactive	inactive		inactive	inactive	inactive	inactive	inactive	inactive	inactive	inactive
CCCCCC[C@@H](O)C/C=C\CCCCCCCC(=O)O	inactive	inactive	inactive	inactive	inactive	inactive	inactive	inactive	inactive	inactive	inactive		inactive	inactive	inactive	inactive	inactive	inactive	inactive	inactive
O=C(OCc1ccccc1)c1ccccc1	inactive	inactive		inactive	inactive	inactive	inactive	inactive	3.16 µM (active)	inactive	inactive	inactive	inactive	inactive	inactive	inactive	inactive	inactive	inactive	inactive
CC(=O)[C@]1(O)Cc2c(O)c3c(c(O)c2[C@@H](O[C@H]2C[C@H](N)[C@H](O)[C@H](C)O2)C1)C(=O)c1c(O)cccc1C3=O	12 µM (active)		2.51 µM (active)		5.62 µM (active)	11.2 µM (active)			3.55 µM (active)	15.1 µM (active)			12 µM (active)	9.53 µM (active)	2.24 µM (active)	9.53 µM (active)	13.5 µM (active)	7.57 µM (active)		15.1 µM (active)
C[S+](CC[C@H](N)C(=O)O)C[C@H]1O[C@@H](n2cnc3c(N)ncnc32)[C@H](O)[C@@H]1O (stereo not given in full)	inactive		inactive				inactive		inactive	inactive			inactive	inactive	inactive	inactive	inactive	inactive	inactive	inactive
CN1[C@@H]2CC[C@H]1CC(OC(c1ccccc1)c1ccccc1)C2 (stereo not given in full)		12.6 µM (active)				inactive		12.6 µM (active)	inactive			inactive			11.2 µM (active)		inactive		inactive	inactive

Structure (SMILES)	Potency (CP215)	Potency (CP217)	Potency (CP237)	Potency (CP238)	Potency (CP247)	Potency (CP250)	Potency (CP252)	Potency (CP256)	Potency (CP260)	Potency (CP262)	Potency (CP265)	Potency (CP266)	Potency (CP268)	Potency (CP269)	Potency (CP286)	Potency (CP291)	Potency (CP297)	Potency (CP305)	Potency (CP315)	Potency (CP325)
CC(N)C(=O)OC(C)(C)Cc1ccc(Cl)cc1 (stereo not given)			4.47 µM (active)			inactive		inactive		inactive		inactive					9.53 µM (active)		inactive	
CC1(C)C[C@@H]1C(=O)N/C(=C\CCCCSC[C@H](N)C(=O)O)C(=O)O	inactive	inactive	inactive	inactive	inactive	inactive	inactive	inactive		inactive	inactive	inactive	inactive	inactive	inactive	inactive	inactive	inactive	inactive	inactive
CCCC(=O)OC[C@@H](OC(=O)CCC)[C@@H](OC(=O)CCC)[C@H](Cn1c2nc(=O)[nH]c(=O)c-2nc2cc(C)c(C)cc21)OC(=O)CCC	inactive		inactive							inactive		inactive	inactive	inactive		inactive	inactive		inactive	inactive
CN1[C@@H](CC(=O)c2ccccc2)CCC[C@H]1C[C@H](O)c1ccccc1			7.94 µM (active)		inactive	inactive				inactive		inactive	inactive	inactive			inactive		inactive	inactive
c1ccc2sc(SSc3nc4ccccc4s3)nc2c1	inactive	inactive	inactive	inactive	inactive	inactive	inactive	inactive	inactive	inactive	inactive		inactive	inactive	inactive	inactive	inactive	inactive	inactive	inactive
CCCCCCCCCCCC(=O)[O][Sn]([CH2]CCC)([CH2]CCC)[O]C(=O)CCCCCCCCCCC	inactive	inactive	10 µM (active)	inactive	inactive	inactive	inactive	inactive	10 µM (active)	inactive	inactive	inactive	inactive	inactive		inactive	inactive	inactive	inactive	inactive
CCCSc1ccc2nc(NC(=O)OC)[nH]c2c1	inactive	inactive	inactive	inactive		inactive	inactive	inactive	inactive	inactive	inactive	inactive	inactive	inactive	inactive	inactive	inactive	inactive	inactive	inactive
N=c1ccn2c(n1)O[C@H]1[C@H](O)[C@@H](CO)O[C@H]12	inactive	inactive	inactive	inactive	inactive	inactive	inactive	inactive	inactive	inactive	inactive	inactive	inactive	inactive	inactive	inactive		inactive	inactive	inactive
NC(=O)C(c1ccccc1)(c1ccccc1)[C@@H]1CCN(CCc2ccc3c(c2)CCO3)C1						inactive						inactive		inactive					inactive	inactive
O=c1[nH]c2ccccc2n1CCCN1CCN(C(c2ccccc2)c2ccccc2)CC1			8.91 µM (active)							inactive									inactive	
O=C(CCN1CCN(CCO)CC1)N1c2ccccc2Sc2ccc(C(F)(F)F)cc21	inactive		10 µM (active)					11.2 µM (active)	11.2 µM (active)		3.98 µM (active)		inactive		12.6 µM (active)		inactive	inactive	inactive	
O=C1CN(/N=C/c2ccc(-c3ccc([N+](=O)[O-])cc3)o2)C(=O)N1		inactive		inactive	4.47 µM (active)	inactive	inactive	inactive	inactive		inactive	inactive	inactive	inactive	inactive	inactive	inactive	inactive	inactive	inactive
CCOc1ccc2nc(S(N)(=O)=O)sc2c1	inactive	inactive	inactive	inactive	inactive	inactive	inactive	inactive	inactive	inactive	inactive	inactive	inactive	inactive	inactive		inactive	inactive	inactive	inactive
CN1[C@@H]2CC[C@H]1CC(OC(=O)C(CO)c1ccccc1)C2 (stereo not given in full)	inactive	inactive	inactive	inactive	inactive	inactive	inactive		inactive	inactive	inactive	inactive	inactive	inactive	inactive	inactive	inactive	inactive	inactive	inactive
Cc1cc(O)c2ccccc2c1O	inactive	inactive	inactive	inactive	inactive		inactive	inactive	inactive	inactive	inactive	inactive	inactive	inactive	inactive	inactive	inactive	inactive	inactive	inactive
O=C(O)c1cc(O)c(O)c(O)c1	inactive	inactive		inactive		5.62 µM (active)	inactive	inactive			inactive	inactive	inactive	inactive	inactive	inactive	inactive	inactive	inactive	inactive
